# Laboratory results reported in ChEMBL document CHEMBL4513146, “CO-ADD screening of Karazin Kharkiv National University (Ukraine) compounds”.
# Potency and affinity values are given separately.
# Tested on: Escherichia coli
# Conditions: Concentration 32 ug.mL-1;; ASSAY_TEST Inhibition of Bacterial Growth; detection method Absorption (OD600); MEDIA CAMHB; plate type 384well; NBS; CORNING #3640; time 18 hr
row,Structure (SMILES),Inhibition [%]
1,COc1ccc(C)cc1NC(=O)CSc1nc2ccccc2n2cnnc12,4.56
2,Cc1ccc(CNC(=O)Cn2nc3c(Sc4cccc(F)c4)nccn3c2=O)cc1,-12.92
3,CCCc1nnc2c(=O)n(CC(=O)Nc3ccc(NC(C)=O)cc3)c3ccccc3n12,-0.84
4,CCOC(=O)c1ccccc1NC(=O)Cn1nc2c(Oc3ccc(C)cc3)nccn2c1=O,-17.92
5,COc1ccc(NC(=O)Cn2nc3c(SCc4ccc(Cl)cc4)nccn3c2=O)cc1OC,-6.36
6,COc1cccc(Cn2nc3ccc(-c4ccccc4)nn3c2=O)c1,-1.58
7,CCc1cccc(NC(=O)Cn2c(=O)c3nnc(C(C)C)n3c3ccccc32)c1,8.67
8,CC(C)Sc1ccc2nn(CC(=O)Nc3ccc(Br)cc3F)c(=O)n2n1,3.45
9,CC(=O)Nc1ccc(NC(=O)CSc2nc3ccccc3n3cnnc23)cc1,2.28
10,Cc1ccc(N(CC(=O)OC(C)(C)C)S(=O)(=O)c2ccc3nnc(C)n3c2)cc1,-3.61
11,CCCCOc1ccc(-c2cc3c4nnc(SCC(=O)Nc5c(C)cccc5C)n4ccn3n2)cc1,-10.46
12,CCc1ccccc1NC(=O)Cn1nc2c(Sc3ccccc3CC)nccn2c1=O,-2.13
13,CC(C)n1c(=O)c2ccc(C(=O)NC3CCCC3)cc2n2c(=O)n(Cc3cccc(C(F)(F)F)c3)nc12,0.25
14,O=C(Cn1nc2ccc(-c3ccc(Cl)cc3)nn2c1=O)Nc1ccccc1,-11.42
15,O=S(=O)(c1ccc2nncn2c1)N(Cc1ccccc1F)c1ccc(F)c(F)c1,-4.39
